Measurements taken from PubChem BioAssay (NCI).
Compounds without any hit were thinned out: in the full panel of roughly 79,000, 15% have a hit. The source made the active and inactive calls. Rule as the data show it: active = growth inhibition above about 70%; inactive = the rest.

How the values were obtained:
[1] = NCI Yeast Anticancer Drug Screen. Data for the rad50 strain (AID 155);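 also: 0% = growth of vehicle-only cultures of the same strain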; conditions: S. cerevisiae rad50 strain growth inhibition; at 50.0 µM; hits give high values
Summary of the method: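 Vehicle-treated cultures provide the reference for the growth inhibition reported for compound-exposed, repair-deficient yeast.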

[2] = NCI Yeast Anticancer Drug Screen. Data for the mec2-1 strain (AID 157); conditions: S. cerevisiae mec2-1 strain, at 50.0 µM, hits give high values
Summary of the method: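 Each compound was tested on mec2-1 yeast, a strain altered in DNA damage repair or cell cycle control. Growth inhibition is reported relative to vehicle.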

[3] = NCI Yeast Anticancer Drug Screen. Data for the sgs1 mgt1 strain (AID 161);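 also: 0% = growth of cultures given vehicle only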; conditions: S. cerevisiae sgs1 mgt1 strain, at 50.0 µM, hits give high values
Summary of the method: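 Inhibition of yeast growth, normalised to vehicle-treated controls, is reported for a strain bearing genetic alterations in DNA damage repair.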

[4] = NCI Yeast Anticancer Drug Screen. Data for the cln2 rad14 strain (AID 165);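 also: 0% = growth equal to vehicle treated cultures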; conditions: S. cerevisiae cln2 rad14 strain, at 50.0 µM, hits give high values
Summary of the method: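 Test compounds were added to cln2 rad14 yeast cultures; inhibition of growth was then determined by comparison with vehicle treatment.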

[5] = NCI Yeast Anticancer Drug Screen. Data for the bub3 strain (AID 167); conditions: S. cerevisiae bub3 mutant strain, at 50.0 µM, hits give high values
Summary of the method: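 Mutant yeast screening strain plus compound; vehicle-treated cultures serve as the 0% inhibition reference.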

[6] = NCI Yeast Anticancer Drug Screen. Data for the mlh1 rad18 strain (AID 175); conditions: S. cerevisiae mlh1 rad18 strain growth inhibition; at 50.0 µM; hits give high values
Summary of the method: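 Inhibition values reflect reduced growth of mutant yeast versus vehicle-treated controls following compound exposure; the mutations affect DNA damage repair.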

Measured: growth inhibition

CCCC1(CCC)OC(=O)C(CC)(CC)C(=O)O1
inactive: [1] -10.8% | [2] -3.2% | [3] -1.6% | [4] -23.2% | [5] 14.1% | [6] -6%

O=C(CNOCc1ccccc1)OCc1ccccc1
inactive: [1] 25.5% | [2] 16.1% | [3] 2.65% | [4] -6.8% | [5] 3.45% | [6] 19.4%

c1ccc(-c2cc(-c3ccncc3)c(-c3ccccc3)nn2)cc1
inactive: [1] 7.85% | [2] 7.8% | [3] 24% | [4] 22% | [5] -1.1% | [6] 36.4%

COc1cc2c(cc1N)-c1ccc(N)cc1C2O (stereo unspecified)
inactive: [1] 7.55% | [2] 3.65% | [3] -9.05% | [4] 17.3% | [5] 17.1% | [6] 1.05%

CC(N=Nc1ccccc1)/N=N/c1nn[nH]n1 (stereo unspecified)
inactive: [1] 23.8% | [2] -12.2% | [3] -11.6% | [4] -84% | [5] -22% | [6] -3.25%

COC(=O)C1(OC)C(=O)NC2=C1C(=O)c1ccccc1C2=O (stereo unspecified)
inactive: [1] -12.1% | [2] -13% | [3] -4.1% | [4] -18.8% | [5] 9.3% | [6] 4.8%

CCOC(=O)c1cnc(=O)n(Cc2ccccc2)c1N
inactive: [1] -1.25% | [2] 0.65% | [3] 10.9% | [4] 0.45% | [5] 0.35% | [6] -8.15%

O=C(O)c1nn(-c2ccc(Cl)cc2)c2c1C(=O)c1ccccc1C2=O
inactive: [1] 20.9% | [2] 14.7% | [3] -1.75% | [4] 14.1% | [5] 12% | [6] 4.65%

C=CCOC1OC(CS(=O)(=O)O)C(OC(C)=O)C(OC(C)=O)C1OC(C)=O (stereo unspecified)
inactive: [1] 17.9% | [2] 4.2% | [3] -1.1% | [4] 21.6% | [5] -2.75% | [6] 15.9%

CC(=O)OCCOCCCl
inactive: [1] -12.8% | [2] 20.2% | [3] 1.5% | [4] -13.3% | [5] 19.2% | [6] 12.1%

CC(=O)Nc1cc(F)c(N=Nc2ccc(F)cc2)c(F)c1
inactive: [1] 5.3% | [2] -0.6% | [3] 13.4% | [4] -36.9% | [5] -16.1% | [6] 3.45%

[N-]=[N+]=Nc1cc(-c2ccccc2)nc2cc3c(cc12)OCO3
inactive: [1] -2.9% | [2] -7.95% | [3] -19.8% | [4] -16.4% | [5] -34.2% | [6] -7.2%

Nc1nnnn1-c1cccc(Cl)c1
inactive: [1] 7.5% | [2] 0.35% | [3] 1.6% | [4] -18.8% | [5] -2.4% | [6] 10.6%

CC(=O)Nc1ccc(C(=O)NN2C(=O)C(Cl)C2c2ccc([N+](=O)[O-])cc2)cc1 (stereo unspecified)
inactive: [1] -0.05% | [2] 19.6% | [3] -2.05% | [4] 1.45% | [5] -24.4% | [6] 8.3%

COC(=O)c1c2c(cc3c1CC1(Cc4ccccc4C1)C3)CCC2
inactive: [1] 1.15% | [2] 11.6% | [3] 17% | [4] 0.6% | [5] 2.6% | [6] 18.6%

OC(c1ccccc1)(c1ccccc1)C1CC1
inactive: [1] 6.2% | [2] -6.9% | [3] 1.6% | [4] 7% | [5] -19.2% | [6] 10.9%

CCc1cccc(CC)c1NC(=O)/C=C/C(=O)O
inactive: [1] -12.6% | [2] 3.45% | [3] -4.75% | [4] -46.6% | [5] -4.2% | [6] 4.1%

COC(=O)C(Br)(C(=O)OC)C(c1ccccc1)c1ccccc1
active: [3] 72.3%
inactive: [1] 38.1% | [2] 41.3% | [4] 26.2% | [5] 41.8% | [6] 37.3%

c1ccc(C2Nc3ccccc3C3OCCCC23)cc1 (stereo unspecified)
inactive: [1] 2.35% | [2] -4.3% | [3] 9.8% | [4] -9.4% | [5] -20.6% | [6] 1.7%

CN(/N=C(\C(=O)O)c1ccccc1)C1=NCCN1
inactive: [1] -12% | [2] -7.95% | [3] -4.65% | [4] 41.2% | [5] -1.4% | [6] 9.3%

Cc1ccc(S(=O)(=O)OC2=C/C(=N\c3onc(C)c3C)c3ccccc3C2=O)cc1
inactive: [1] -41.6% | [2] -19.4% | [3] -27.9% | [4] -5.4% | [5] -15% | [6] -19.3%

Cc1ncc(CO)c(Nc2ccccc2Cl)n1
inactive: [1] 2.5% | [2] -2.4% | [3] -6.25% | [4] -16.4% | [5] -11.7% | [6] 14.4%

O=c1ncc2ccccc2[nH]1
inactive: [1] -19.9% | [2] -10.7% | [3] -9.6% | [4] -4.3% | [5] -12.8% | [6] -23.9%

CCCC(=O)C1=CC(C(C)C)CCC1C (stereo unspecified)
inactive: [1] 12.6% | [2] -4.4% | [3] -4.05% | [4] -12.2% | [5] 1.15% | [6] 1%

CC(=O)Nc1ccc(C(C#N)C(C#N)c2ccccc2)cc1 (stereo unspecified)
inactive: [1] -1.5% | [2] 8.75% | [3] -0.1% | [4] -68.3% | [5] 11.8% | [6] -2.55%

CC1=NN(C(=O)c2ccc(Cl)cc2)C(=O)/C1=C/c1ccc(O)cc1
inactive: [1] -6.65% | [2] -16.6% | [3] -38.6% | [4] -7.55% | [5] -3.55% | [6] -19.9%

CCOC(=O)C(NC(=O)Nc1ccccc1F)(OC)C(F)(F)F (stereo unspecified)
inactive: [1] -23.1% | [2] -38.3% | [3] -75.4% | [4] -4.3% | [5] -28% | [6] -59.6%

COc1ccc(-c2cc(N)c3c(c2O)C(=O)c2c(N)ccc(O)c2C3=O)cc1
inactive: [1] 13.3% | [2] 4.75% | [3] 4.75% | [4] -23.6% | [5] -4.65% | [6] 9.25%

Cc1nn(C(=O)c2ccncc2)c2c1C(c1cccc([N+](=O)[O-])c1)SC(N)=N2 (stereo unspecified)
inactive: [1] -55.5% | [2] -45.6% | [3] -32.2% | [4] 2.1% | [5] -10.6% | [6] -28.2%

COc1nc(Cl)cc2nc(Cl)cn12
inactive: [1] 3.4% | [2] 9.35% | [3] -3.65% | [4] 9.55% | [5] -11.8% | [6] 2.55%

COc1ccc2c3ccc4c(c3n(C)c2c1)C(=O)c1ccccc1C4=O
inactive: [1] -38.3% | [2] -36.2% | [3] -53% | [4] -14.7% | [5] -22.8% | [6] -46.1%

C=CCNC(=O)N(CCC)CCCC(NC(C)=O)C(=O)NCc1ccccc1 (stereo unspecified)
inactive: [1] -9.75% | [2] -27.5% | [3] -14.8% | [4] 10.4% | [5] -17.1% | [6] -9.7%

CN(C)CCCN
inactive: [1] -11.3% | [2] -4.4% | [3] 3% | [4] -30.8% | [5] 5.7% | [6] 1.5%

Cc1c(C(=O)O)[nH]c(=O)[nH]c1=O
inactive: [1] 9.1% | [2] -20.4% | [3] 2.2% | [4] 11.5% | [5] -0.35% | [6] -12.1%

CN1C(=O)C(=O)C(c2ccccc2)(c2ccccc2)C1=O
inactive: [1] 9.45% | [2] -4.55% | [3] 12.4% | [4] -53.2% | [5] 8.75% | [6] -10.8%

C1=CC(=NN=P(c2ccccc2)(c2ccccc2)c2ccccc2)C=C1
inactive: [1] 21.7% | [2] 7.9% | [3] 20.3% | [4] 19.9% | [5] 18.7% | [6] 13.5%

CSC(c1ccc(Oc2ccccc2)cc1)=[N+]1CCCCC1
inactive: [1] 47.2% | [2] 13.2% | [3] 49.4% | [4] 23.2% | [5] 53.5% | [6] 23.7%

CC1OC(OC23C(=O)CC(C)(O)CC2(O)C=CC2=C3C(=O)c3ccc(C4CC(OC5CCC(OC6CC(O)C(O)C(C)O6)C(C)O5)C(O)C(C)O4)c(O)c3C2=O)CCC1O (stereo unspecified)
inactive: [1] 1.4% | [2] -7.95% | [3] 5.75% | [4] -0.5% | [5] -0.25% | [6] 18.1%

N=C1N=Nc2nc(C(C(=O)c3cccc(O)c3)c3nc4n(c3O)C(=N)N=N4)c(O)n21 (stereo unspecified)
inactive: [1] 18.8% | [2] 23.9% | [3] -8.9% | [4] 10.4% | [5] -2.75% | [6] 28.6%

C/C(CC(O)(C(F)(F)Cl)C(F)(F)Cl)=N\NC(N)=S
inactive: [1] 29.9% | [2] -3.05% | [3] 0.1% | [4] 20.1% | [5] -0.55% | [6] 25.2%

COC(=O)C(N)CO (stereo unspecified)
inactive: [1] -40.5% | [2] -27% | [3] -39.8% | [4] 4.35% | [5] -34.8% | [6] -26.1%
